This note sets out measurements from PubChem BioAssay.

The source made the active and inactive calls.

The nature of assay [1]: anti-His antibody binders, primary screen, artefact control for SMM control protein annotation, biochemical, small-molecule microarray, 635 nm fluorescence (AID 1128).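 Further: score merges feature fluorescence with signal-to-noise for each printed compound spot.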 The following applies: anti-His Alexa647 antibody binding, higher = more signal.
In assay [2] the test system is Human papillomavirus type 1a E7 protein (residues 1-88). Description: HPV1a E7 small-molecule binders, primary screen, biochemical, small-molecule microarray, residues 1-88, 635 nm (AID 1129). The following applies: small-molecule microarray binding, fluorescence 635 nm; higher = more signal.
In assay [3] the target is Focal adhesion kinase 1 (Homo sapiens) (UniProt Q05397). The assay can be described thus: small-molecule microarray binders of FAK, primary screen, biochemical, 635/667 nm fluorescence, BSA, DTT (AID 1130).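 Further: composite of spot emission at 667 nm and signal to noise over triplicate slides.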 The settings on record: PTK2 binding, 635 nm fluorescence, higher = more signal.
Focal adhesion kinase 1 (Homo sapiens), sequence (Q05397 whole entry, looked up): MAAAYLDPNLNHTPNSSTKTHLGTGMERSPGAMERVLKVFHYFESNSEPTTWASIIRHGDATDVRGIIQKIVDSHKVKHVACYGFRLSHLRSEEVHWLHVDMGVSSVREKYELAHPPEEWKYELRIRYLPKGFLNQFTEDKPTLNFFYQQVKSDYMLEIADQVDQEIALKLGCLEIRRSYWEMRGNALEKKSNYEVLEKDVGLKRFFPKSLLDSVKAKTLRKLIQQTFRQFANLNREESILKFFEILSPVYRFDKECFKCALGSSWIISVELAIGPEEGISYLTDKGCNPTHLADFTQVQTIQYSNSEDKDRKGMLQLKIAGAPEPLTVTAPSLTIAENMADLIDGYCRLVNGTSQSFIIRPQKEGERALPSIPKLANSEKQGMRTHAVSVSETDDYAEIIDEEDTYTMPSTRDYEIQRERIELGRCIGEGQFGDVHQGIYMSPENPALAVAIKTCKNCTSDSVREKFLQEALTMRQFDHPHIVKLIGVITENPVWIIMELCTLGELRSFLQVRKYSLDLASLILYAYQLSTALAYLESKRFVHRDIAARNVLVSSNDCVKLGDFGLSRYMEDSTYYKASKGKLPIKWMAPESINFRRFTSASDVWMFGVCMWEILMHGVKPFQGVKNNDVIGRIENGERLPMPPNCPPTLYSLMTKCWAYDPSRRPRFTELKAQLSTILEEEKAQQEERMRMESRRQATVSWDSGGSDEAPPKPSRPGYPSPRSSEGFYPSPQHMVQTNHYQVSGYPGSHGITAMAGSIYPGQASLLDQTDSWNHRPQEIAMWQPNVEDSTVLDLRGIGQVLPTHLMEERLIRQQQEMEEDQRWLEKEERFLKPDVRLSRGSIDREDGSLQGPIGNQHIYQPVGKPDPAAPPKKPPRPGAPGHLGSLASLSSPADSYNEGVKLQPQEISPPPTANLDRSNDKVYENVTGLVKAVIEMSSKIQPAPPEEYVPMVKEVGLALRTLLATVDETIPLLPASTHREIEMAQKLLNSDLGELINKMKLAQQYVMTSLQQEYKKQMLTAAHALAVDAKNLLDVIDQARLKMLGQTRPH
The test system of assay [4] is Fibrinogen (Alexa647-labelled). The assay can be described thus: fibrinogen binders on compound microarrays, profiling panel, artefact control for SMM control-protein annotation, biochemical, small-molecule microarray, 635/667 nm fluorescence (AID 1131).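 Further: z-score merges 667 nm fluorescence with per-spot signal-to-noise over triplicate slides.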 The settings on record: fibrinogen-A647 binding fluorescence, higher = more signal.
The target of assay [5] is Follistatin (Homo sapiens) (UniProt P19883). Description: follistatin binders on small-molecule microarrays, primary screen, biochemical, small-molecule microarray, 635/667 nm fluorescence (AID 1132). The following applies: FST binding, 635 nm fluorescence, higher = more signal.
Follistatin (Homo sapiens), sequence (P19883 whole entry, looked up): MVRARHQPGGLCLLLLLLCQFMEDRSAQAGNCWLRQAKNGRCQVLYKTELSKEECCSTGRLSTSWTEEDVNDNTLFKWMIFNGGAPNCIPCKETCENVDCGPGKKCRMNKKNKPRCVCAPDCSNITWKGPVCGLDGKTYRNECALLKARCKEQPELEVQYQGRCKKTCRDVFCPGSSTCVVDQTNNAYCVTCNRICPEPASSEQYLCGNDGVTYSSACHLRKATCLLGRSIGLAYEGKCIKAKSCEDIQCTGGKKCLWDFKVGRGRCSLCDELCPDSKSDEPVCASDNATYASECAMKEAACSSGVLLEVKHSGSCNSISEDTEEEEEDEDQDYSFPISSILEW
The target in assay [6] is Fibroblast growth factor 2 (Homo sapiens) (UniProt P09038). Description: FGF2 binders on small-molecule microarrays, primary screen, biochemical, small-molecule microarray, 635/667 nm fluorescence (AID 1133). The settings on record: small-molecule microarray binding, FGF2, fluorescence 635/667; higher = more signal.
Fibroblast growth factor 2 (Homo sapiens), sequence (P09038 whole entry, looked up): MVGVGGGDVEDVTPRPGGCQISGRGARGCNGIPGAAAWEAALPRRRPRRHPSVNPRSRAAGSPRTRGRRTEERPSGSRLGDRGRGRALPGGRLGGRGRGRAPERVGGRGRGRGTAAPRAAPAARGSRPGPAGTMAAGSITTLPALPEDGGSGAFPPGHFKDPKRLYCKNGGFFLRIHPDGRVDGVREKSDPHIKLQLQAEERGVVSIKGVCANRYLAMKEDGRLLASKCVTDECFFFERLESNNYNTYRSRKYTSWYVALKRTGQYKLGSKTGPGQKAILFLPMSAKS
A short description of assay [7]: mitochondrial membrane potential change in A549 cells, profiling panel, cell-based, JC-1 fluorescence, basal, 24 h, 100 nL (AID 1138).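 Further: A549 lung adenocarcinoma cells under basal conditions with no added stimulus; test concentration not given here.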 The settings on record: higher = more signal.
Assay [8] deals with Lefty1. The assay can be described thus: Lefty1 binders on small-molecule microarrays, primary screen, biochemical, small-molecule microarray, 635/667 nm fluorescence (AID 1139). The settings on record: small-molecule microarray binding, fluorescence 635/667; higher = more signal.
Assay [9] has as its system wheat germ agglutinin (Triticum aestivum), Alexa647-labelled. Description: wheat germ agglutinin binders on compound microarrays, profiling panel, artefact control for SMM control-protein annotation, biochemical, small-molecule microarray, 635/667 nm fluorescence (AID 1140).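 Further: score merges 667 nm feature emission with signal to noise over triplicate slides.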 The settings on record: WGA-A647 binding, 635 nm fluorescence, higher = more signal.
The target in assay [10] is Luciferin 4-monooxygenase (Photinus pyralis) (UniProt P08659). Description: firefly luciferase enzyme inhibitors, primary screen, biochemical, luminescence, purified enzyme, 2006 set (AID 1141).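 Further: cell-free assay with purified firefly luciferase at 100 ng per well in PBS; test concentration not given here.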 The settings on record: SteadyGlo luminescence, 30 min, higher = more signal, called active from +8 up or from −8 down.
Luciferin 4-monooxygenase (Photinus pyralis), sequence (P08659 whole entry, looked up): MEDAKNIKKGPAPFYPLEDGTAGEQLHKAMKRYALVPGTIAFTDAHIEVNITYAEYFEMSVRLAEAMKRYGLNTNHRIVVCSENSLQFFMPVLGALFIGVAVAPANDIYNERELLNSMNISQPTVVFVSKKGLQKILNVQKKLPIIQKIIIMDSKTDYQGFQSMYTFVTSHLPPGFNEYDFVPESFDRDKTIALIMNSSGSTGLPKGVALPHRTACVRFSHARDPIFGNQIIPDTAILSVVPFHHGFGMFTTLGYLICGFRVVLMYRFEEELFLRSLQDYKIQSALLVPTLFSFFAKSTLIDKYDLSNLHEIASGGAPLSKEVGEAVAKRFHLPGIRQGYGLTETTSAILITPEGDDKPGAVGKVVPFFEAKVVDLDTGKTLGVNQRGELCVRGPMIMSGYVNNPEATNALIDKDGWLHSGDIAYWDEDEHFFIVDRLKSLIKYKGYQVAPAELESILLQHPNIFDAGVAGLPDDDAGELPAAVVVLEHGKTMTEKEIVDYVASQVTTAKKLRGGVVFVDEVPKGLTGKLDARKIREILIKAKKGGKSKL

Turning to `O=C1c2ccccc2[C@](Cc2ccccc2I)(C(=O)NCCN2CCOCC2)[C@H](c2ccc(CO)cc2)N1Cc1ccccc1C(F)(F)F`, the composite z-score in assay [1] is 0.218; in [2], 1.18; in assay [3], 0.334; in assay [4], 0.88; in assay [5], 0.447; in assay [6] it was 0.0123. Also, the composite z-score was determined as 0.246 in assay [8] and 0.418 in [9]. Moreover, the values for the z-score in assay [7] and in assay [10] were 2.25 and -0.0684 (inactive), respectively.

`C=C(COC)C(=O)CC[C@H](OC(C)=O)c1ccc(CO)o1`: the composite z-score is 1.59 in assay [1]; -0.805 in assay [2]; -0.451 in assay [3]; 0.0974 in assay [4]; 1.37 in [5]; 1.45 in assay [6]. The composite z-score in [8] stood at 0.744; in assay [9], 0.841. For the same compound, the values for the z-score in assay [7] and in assay [10] were -0.403 and 0.288 (inactive), respectively.

For the compound `COC(=O)[C@@]1(Cc2ccc(OC)cc2)[C@H]2c3cc(C(=O)N(C)C)n(Cc4c(CO)[nH]cc(C)c4=O)c3C[C@H]2CN1C(=O)c1ccccc1`, the composite z-score in assay [1] was 0.566; in [2], 1.18; in assay [3] it was 1.93; in assay [4], 0.0557; in [5] it was 0.0689; in assay [6], -0.583. For the same compound, the composite z-score came to 0.0267 in [8] and 0.19 in assay [9]. The z-score was 0.144 in assay [7] and 1.48 (inactive) in assay [10].

With `COc1ccc([Si](C)(C)[C@H]2[C@H](CC(=O)N3CCC[C@H]3CO)O[C@@]3(C(=O)N(Cc4cccc(N5CCCCC5=O)c4)c4ccccc43)[C@@H]2C)cc1`, the composite z-score was found to be 0.999 in assay [1]; 0.989 in [2]; 0.79 in [3]; 0.732 in assay [4]; 1.08 in [5]; 1.52 in assay [6]. The composite z-score in assay [8] came to 1.36; in [9], 0.442. Moreover, the z-score in assay [7] is 3.51; in [10], -1.5 (inactive).

Regarding `O=C1OC[C@@H](c2ccccc2)n2cc(/C=C/c3ccccc3)cc21`, the composite z-score in assay [1] was 0.353; in assay [2] it was -0.58; in assay [3], -0.102; in assay [4], 0.5; in [5], -0.324; in [6], -0.574. Also, the composite z-score is -0.0599 in assay [8] and -0.328 in [9]. Besides, the figures for the z-score in assay [7] and in assay [10] were -0.512 and 0.287 (inactive), respectively.

As for `C=CCNC(=O)[C@H]1[C@@H]2C(=O)O[C@@H](c3ccccc3)[C@@H](c3ccccc3)N2[C@@H](c2ccc(O)cc2)[C@]12C(=O)Nc1ccc(C#CCC(C(=O)OC)C(=O)OC)cc12`, the composite z-score in assay [1] was 2.01; in assay [2], 1.08; in assay [3], 0.144; in assay [4], -0.078; in assay [5], 0.636; in assay [6], 0.497. For the same compound, the results for the composite z-score in [8] and in [9] were 0.0372 and -0.0126, respectively. Further, the z-score in [7] was 0.243; in [10] it was -1.37 (inactive).

In the case of `CCCCC(=C=CC[C@@H](O)c1ccc(OCCO)cc1)CCO`, the composite z-score in assay [1] is 1.83; in [2], 0.407; in [3] it was 0.814; in [4], 0.0258; in assay [5] it was 0.66; in [6], 0.329. Besides, the results for the composite z-score in assay [8] and in assay [9] were 0.452 and 1.16, respectively. The z-score in assay [7] is 1.57; in assay [10], -1.91 (inactive).

On to `CCCCN1CC=CC23O[C@@H]4/C=C\CCCOC(=O)C4[C@H]2C(=O)N(CCCCCCO)[C@@H]3C1=O` (stereo not given in full), for which the composite z-score was 0.193 in assay [1]; -0.0399 in assay [2]; 0.0326 in [3]; -1.21 in [4]; -1.02 in assay [5]; -0.621 in assay [6]. In addition, the composite z-score is -0.331 in [8] and -0.13 in assay [9]. In addition, the z-score is 1.56 in assay [7] and -0.0067 (inactive) in [10].

With `CC(C)(C)OC(=O)CC[C@]1(C(=O)N2CCOCC2)COC(c2ccc(OCCCO)cc2)=N1`, the composite z-score in [1] was 2.44; in [2], 0.882; in assay [3], 0.427; in assay [4], 0.507; in [5] it was -0.0198; in assay [6], -0.225. The values for the composite z-score in assay [8] and in assay [9] were -0.692 and 0.672, respectively. Moreover, the z-score in assay [7] was 1.62; in assay [10], -1.06 (inactive).

Take `C=C(C(=O)CC[C@@H](OC(=O)c1ccccc1-c1ccccc1C(=O)O)c1cccc(OCCO)c1)C(C)C`: the composite z-score in [1] was 0.256; in [2], -0.481; in assay [3] it was -0.285; in assay [4] it was -0.0661; in [5] it was 1.53; in assay [6], 1.54. For the same compound, the values for the composite z-score in [8] and in [9] were 1.69 and 0.58, respectively. Besides, the z-score was 0.282 in assay [7] and -1.62 (inactive) in assay [10].

Take `C=C(C(=O)CC[C@@H](OC(=O)c1ccccc1-c1ccccc1C(=O)O)c1ccc(OCCO)cc1)C(C)C`: the composite z-score was 1.19 in assay [1]; 0.977 in assay [2]; -0.118 in [3]; 0.691 in assay [4]; 1.2 in [5]; 1.77 in assay [6]. Moreover, the composite z-score in assay [8] is 1.26; in assay [9], 0.889. Moreover, the z-score in assay [7] is 0.58; in assay [10], -2.66 (inactive).
